# Results filed as inconclusive are left out. Calls of active or inactive are those of the source. The call rests on the fitted dose curve; in most records, active means well fitted cell-killing curve with a large enough effect in the repeat runs; inconclusive means weak or mixed curves; inactive means no such curve, though single readings can be large or run the other way.
# Experiment: qHTS assay to identify small molecule agonists of the peroxisome proliferator-activated receptor delta (PPARd) signaling pathway - cell viability counter screen (AID 743211); further: nearly all actives have a fitted effect of over 55% in size
# Conditions: PPARd-bla HEK293H viability, CellTiter-Glo luminescence, 17 h; series mostly up to 62.6 µM
# Method in brief: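 Multiplexed format: after the 2 h room-temperature LiveBLAzer B/G FRET step, CellTiter-Glo was added to the same wells. Luminescence after 30 min gave cell viability; compound exposure was 17 h at 37C.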
row,Compound,outcome
1,C#CC(C)N(C)C(=O)Nc1ccc(Cl)cc1 (centres undefined),inactive
2,CC(C)(C)OC(=O)c1ccc(O)cc1,inactive
3,CCN(C)C(=O)Oc1cccc([C@H](C)N(C)C)c1,inactive
4,CC(=O)c1ccc2c(c1)Cc1ccccc1-2,inactive
5,CCN1CCc2nc(N)oc2CC1,inactive
6,COc1nccnc1NS(=O)(=O)c1ccc(N)cc1,inactive
7,BrCCCCCBr,inactive
8,c1ccc2c(c1)ccc1c3ccccc3ccc21,inactive
9,CCC(C=O)CC,inactive
10,CN(CCOc1ccc(NS(C)(=O)=O)cc1)CCc1ccc(NS(C)(=O)=O)cc1,inactive
11,O=C1c2ccccc2C(=O)N1CCl,inactive
12,CN(C)CCOCCO,inactive
13,CCOC(=O)CC(=O)c1ccccc1,inactive
14,O=C(O)c1ccc(Cl)cc1Cl,inactive
15,CN(C)c1ccc(C=O)cc1,inactive
16,CCOc1cc(NC(C)=O)ccc1C(=O)OC,inactive
17,CC(=C(CCOC(=O)C(C)C)SSC(CCOC(=O)C(C)C)=C(C)N(C=O)Cc1cnc(C)nc1N)N(C=O)Cc1cnc(C)nc1N,inactive
18,C[C@@H](Oc1ccc(CNC(=O)c2cccnc2Oc2ccc3c(c2)OCO3)c(F)c1)C(=O)O,inactive
19,O=C(NCCN1CCOCC1)c1ccc(Cl)cc1,inactive
20,N[C@@H](COP(=O)(O)O)C(=O)O,inactive
21,COCCOCCOCCOCCO,inactive
22,CCCCCCCC/C=C\CCCCCCCC(=O)OCCCC,inactive
23,Cc1ccsc1/C=C/C1=NCCCN1C,inactive
24,CNC(=O)[C@H]1O[C@@H](n2cnc3c(NCc4cc(Cl)ccc4OCc4cc(C)no4)ncnc32)[C@H](O)[C@@H]1N,inactive

# Reference: PubChem BioAssay (Tox21)
